In the library only some 4.1% were active in any assay of this set; here they are far more common.
CASP6 VEID inh = caspase-6 (human) enzyme inhibition; P55212; purified caspase-6, Z-VEID-R110 cleavage fluorescence; inhibition, % at 12.5 µM; actives 0.53% (n = 350,000); AID 686996;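 active = mean inhibition across replicates at least about 35%, with every replicate also reaching that limit, limit read from the data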;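 also: 0% = median of neutral control wells and 100% = no fluorescence left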
Target sequence (P55212 24-179 limits assumed): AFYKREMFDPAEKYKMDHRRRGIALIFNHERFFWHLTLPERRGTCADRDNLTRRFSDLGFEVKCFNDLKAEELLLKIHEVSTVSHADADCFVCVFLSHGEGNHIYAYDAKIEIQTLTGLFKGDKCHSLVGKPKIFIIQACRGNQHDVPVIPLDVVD
Target sequence (P55212 194-293 limits assumed): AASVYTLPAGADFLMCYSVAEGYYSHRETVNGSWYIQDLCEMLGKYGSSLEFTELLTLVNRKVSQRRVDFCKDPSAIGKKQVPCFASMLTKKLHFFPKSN
Env fusion inh = blocks HIV Env-driven cell-cell fusion; inhibition, % at 12.3 µM; actives 1.1% (n = 360,000); AID 651610; HeLa-JRFL Env/CEM21 cell fusion, luciferase;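 active = mean replicate inhibition score of at least 50 and every replicate individually at or above 50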;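 also: 0% = plate neutral controls and 100% = maraviroc near 300 nM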
PglD DTNB = PglD (C. jejuni) enzyme inhibition | actives 0.098% (n = 360,000) | inhibition, % at 12.5 µM | purified PglD enzyme, DTNB colorimetric CoA detection | AID 602405; in the data active = inhibition above about 16%, passing the limit was not always enough
NSD2 HMT inh = NSD2 (human) methyltransferase inhibition; NSD2 peptide methylation, AlphaScreen, 120 min; actives 0.54% (n = 310,000); inhibition, % at 12.5 µM; O96028; in the data active = inhibition above about 50%
CFTR F508del cor = CFTR F508del correction in bronchial cells; activity (quench increase), % at 7.58 µM; AID 720511; CFBE cells, YFP halide quenching; stimulated with forskolin plus potentiator P3; % fluorescence drop versus neutral controls; actives 0.36% (n = 350,000);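 active = mean added fluorescence quench of at least 8% versus neutral control, with both replicates also reaching 8%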;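 also: cells transiently co-express mutant CFTR-F508del with the halide-sensitive YFP; corrector assay measuring rescue of mutant channel to the surface after 24 h compound exposure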
ALR H2O2 inh = human ALR oxidase inhibition via reduced H2O2; P55789; purified ALR, DTT oxidation, H2O2 HRP-luminol luminescence; inhibition, % (no concentration beside the values); actives 3.8% (n = 290,000); AID 485317;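 active = mean replicate inhibition above about 79%, with every replicate also reaching it, limit read from the data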
Target sequence (P55789 whole entry, looked up): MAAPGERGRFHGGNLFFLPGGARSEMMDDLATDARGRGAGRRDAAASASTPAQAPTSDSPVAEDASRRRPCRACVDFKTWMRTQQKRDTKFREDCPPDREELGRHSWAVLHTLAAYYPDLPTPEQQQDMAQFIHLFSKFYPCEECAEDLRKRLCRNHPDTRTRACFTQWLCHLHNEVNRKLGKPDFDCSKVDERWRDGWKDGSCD
* marks the source's active call; other numbers are inactive results; ? = inconclusive; nt = no result given; [ ] = another dose, or the depositor's remark.

SMILES	CASP6 VEID inh	Env fusion inh	PglD DTNB	NSD2 HMT inh	CFTR F508del cor	ALR H2O2 inh
Nc1c(/C=C2/C=CC(=O)C(O)=C2)c(=O)nc2sc(CC(=O)N3CCCC3)nn12	48*	-7	-1	119*	2	99*
CC(=O)/C(=N\Nc1cccc(Cl)c1)Sc1cccc2cccnc12	nt	nt	-1	-4	nt	-3
CCn1c(-c2ccccc2)csc1=Nc1ccc(O)cc1	5	-47	nt	27	-1	99*
COc1ccccc1NC(=O)CNC(c1ccccc1)c1ccccc1	2	22	-4	-7	0	1
CN(C)c1ccc(N=Nc2ccccc2C(=O)OCC(=O)NC2CCCC2)cc1	nt	nt	nt	22	nt	97*
CCCNC(=O)Nc1ccc2c(c1)C(=O)N(C)[C@H]1CC[C@@H](CC(=O)O)O[C@@H]1CO2	nt	16[16.7 µM]	3	nt	5	nt
CCOC(=O)Cc1c(C)nc2c(-c3ccc(OC)cc3)c(C)nn2c1C	nt	64*	-2	nt	nt	4
CC(C)NC(=O)N(C)C[C@H]1Oc2cc(C#Cc3ccc(F)cc3)ccc2S(=O)(=O)N([C@@H](C)CO)C[C@@H]1C	1	?	0	nt	0	nt
Cc1ccc(C(CC(=O)c2ccc(Cl)cc2)C(=O)O)cc1 (stereo not given)	1	-4	0	0	3	11
CC(=O)N(C(C)=O)n1c(C)nc2sc3c(c2c1=O)CCCC3	0	10	nt	3	-2	97*
C[C@H](CO)N1C[C@H](C)[C@@H](CN(C)C(=O)C2CCOCC2)Oc2ncc(-c3ccccc3)cc2C1=O	1	11[16.7 µM]	4	nt	-1	nt
CC(=O)/C(N)=N/Nc1cccc(Cl)c1	15	-32	nt	11	nt	99*
COc1ccc2[nH]c(=O)c(CN(CCO)S(=O)(=O)c3c(C)ccc4nsnc34)cc2c1	nt	-124	nt	-1	nt	-7
C[C@@H]1CN([C@H](C)CO)C(=O)Cc2cc(NC(=O)Nc3ccc(C(F)(F)F)cc3)ccc2O[C@@H]1CN(C)C(=O)NC1CCCCC1	nt	-48[16.7 µM]	nt	nt	0	nt
CC(C)CC#Cc1ccc([C@H]2[C@H](CO)N3C(=O)CN(C(=O)Nc4cc(F)ccc4F)C[C@@H]23)cc1	nt	nt	nt	nt	11*	nt
COC(=O)Cn1c(=NC(=O)c2ccc([N+](=O)[O-])s2)sc2cc(Br)ccc21	nt	nt	nt	nt	nt	98*
COc1ccccc1C(=O)Nc1onc(C)c1C#N	-2	-20	nt	1	18*	nt
Cc1ccc(S(=O)(=O)NC2c3cccc4cccc(c34)C2Sc2nc(C)cc(C)n2)cc1 (stereo not given)	nt	98*	-3	-1	nt	-2
CN1CCN(C(=O)C[C@@H]2CC[C@H](NC(=O)Cc3ccccn3)[C@@H](CO)O2)CC1	-1	-10[16.7 µM]	-2	nt	-4	nt
CCN(C(=O)COC(=O)/C=C/c1ccco1)C1CCCCC1	57*	-3	5	10	0	45
C[C@@H]1CCCCO[C@@H](CN(C)C(=O)Nc2ccc(C(F)(F)F)cc2)[C@H](C)CN([C@H](C)CO)C(=O)c2cc(NS(=O)(=O)c3cccs3)ccc2O1	2	5[16.7 µM]	-3	nt	1	nt
CC(C)CSC1=NSC2=NC(=O)/C(=C\c3coc4ccccc4c3=O)C(=N)N12	nt	-33	nt	12	nt	72
CC(C)C#Cc1cnc2c(c1)C(=O)N([C@H](C)CO)C[C@H](C)[C@H](CN(C)C(=O)C1CCC1)O2	-2	4[16.7 µM]	3	nt	-2	nt
C/C(=N\NC(=O)c1ccc(NS(=O)(=O)c2cccs2)cc1)c1ccccc1	0	12	nt	3	nt	51
Cc1onc(-c2ccccc2)c1C(=O)N/N=C/c1c[nH]c2ccccc12	1	-16	7	5	1	3
SMILES	CASP6 VEID inh	Env fusion inh	PglD DTNB	NSD2 HMT inh	CFTR F508del cor	ALR H2O2 inh
COc1ccc(NC(=S)NNC(=O)Cn2nc([N+](=O)[O-])cc2C)cc1	nt	-10	-4	2	nt	81*
O=C(Nc1ccccc1)N1CCCCN2[C@@H](CO)[C@@H](c3ccc(C#Cc4ccccc4)cc3)[C@@H]2C1	0	nt	-3	nt	-6	nt
COCCn1c(SCC(=O)Nc2ccccc2OC)nc2c([nH]c3ccccc32)c1=O	70*	92*	4	-6	0	-2
C[C@@H]1CN([C@@H](C)CO)C(=O)c2cc(NC(=O)c3ccccc3)ccc2O[C@@H](C)CCCCO[C@H]1CN(C)CC1CCCCC1	2	63*[16.7 µM]	2	nt	-1	nt
O=[N+]([O-])c1cc(CN2CCN(c3cccc(C(F)(F)F)c3)CC2)c2cccnc2c1O	69*	52	nt	20	-3	-19
COc1ccc(NC(=O)Nc2ccc3c(c2)[C@@H]2C[C@H](CC(=O)N4CCc5ccccc5C4)O[C@H](CO)[C@@H]2O3)cc1	2	14[16.7 µM]	-2	nt	0	nt
CC[C@@]1(O)C(=O)OCc2c1cc1n(c2=O)Cc2cc3c(CN(C)C)c(O)ccc3nc2-1	-28	nt	4	nt	26*	52
CC(=O)c1c(C)[nH]c(C(=O)CSc2nc3ccc(C)cc3[nH]2)c1C	nt	nt	1	0	nt	97*
Cc1cc(/C=C2/C(=N)N3C(=NC2=O)SN=C3S(C)(=O)=O)c(C)n1-c1ccc(F)cc1	14	-22	nt	4	nt	62
COc1ccc(-c2cnc3c(c2)C(=O)N([C@@H](C)CO)C[C@@H](C)[C@H](CN(C)C(=O)C2CC2)O3)cc1	nt	-3[16.7 µM]	nt	nt	1	nt
O=C1c2cc(O)c(O)cc2S(=O)(=O)C1c1ccccc1 (stereo not given)	nt	6	0	nt	-2	99*
Cc1ccc(C(=O)NC(=S)NNC(=O)COc2ccc([N+](=O)[O-])cc2)cc1	0	-14	6	-1	-1	99*
O=c1nc2s/c(=C\c3ccc(-c4ccccc4[N+](=O)[O-])o3)c(=O)n2nc1-c1ccccc1	39*	-10	nt	6	nt	nt
COc1cccc(CNc2nc(NCC3CC3)nc3ccsc23)c1OC	7	14	2	2	-2	nt
Cc1noc(C)c1NC(=O)Nc1cccc2c1O[C@@H](CN(C)CC1CCCCC1)[C@@H](C)CN([C@H](C)CO)C2=O	2	-16[16.7 µM]	-12	nt	-1	nt
Cn1c(=O)c2[nH]c(N=NNc3ccccc3F)nc2n(C)c1=O	6	25	nt	1	0	98*
Cn1nc(-c2ccc(Cl)cc2)c2cc(C(=O)N3CCOCC3)sc21	4	-28	0	nt	-3	95*
COc1ccc(CNC(=O)C[C@H]2C[C@H]3c4cc(NC(=O)CC5CC5)ccc4O[C@H]3[C@@H](CO)O2)cc1	nt	-21[16.7 µM]	12	nt	-1	nt
Cc1ccc(NC(=S)Nc2ccc3[nH]c(=O)[nH]c3c2)cc1C	3	-3	2	1	2	90*
COc1cccc(CN2[C@@H]3CNC[C@H]2C3c2ccc(-c3ccc(C)cc3)cc2)c1 (stereo not given in full)	nt	nt	nt	nt	1	nt
Cc1ccc(S(=O)(=O)N2CCC(=O)N(CCOCc3ccc(Cl)cc3)CC2)cc1	-1	56*	-3	nt	1	-8
Cc1cc(C)[n+](-c2ccc(Oc3ccccc3)c(S(=O)(=O)[O-])c2)[nH]1	41*	-17	nt	0	3	-3

From PubChem
